# Laboratory results published in PubChem BioAssay (NCI).
# About 83,000 compounds went through this panel and 20% of them were active in at least one assay; those are over-represented in the sample as a whole.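 Note: values are percent growth. 100 is the growth of untreated cells, values between 100 and 0 indicate rising inhibition; between -100 and 0 indicates cell death.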 Unmarked numbers belong to inactive results. Active and inactive are the calls of the source. The calls were made as follows: active = growth percent below 10; inactive = the rest.
# Experiments:
# Assay in all cases: NCI-60 one-dose screen, 48 h (100 = growth as untreated, 0 = no growth, -100 = all killed)
# Settings in all cases: 10 µM unless noted
# DU-145 prostate = system: DU-145 prostate
# K-562 leukemia = system: K-562 leukemia
# MALME-3M melanoma = system: MALME-3M melanoma
# MDA-MB-231 breast = system: MDA-MB-231 breast
# RXF 393 renal = system: RXF 393 renal
# SF-268 CNS = system: SF-268 CNS
# SF-295 CNS = system: SF-295 CNS
# UACC-257 melanoma = system: UACC-257 melanoma
# M14 melanoma = system: M14 melanoma
# HCT-15 colon = system: HCT-15 colon
# HT29 colon = system: HT29 colon
# SNB-75 CNS = system: SNB-75 CNS
# SNB-19 CNS = system: SNB-19 CNS
# U251 CNS = system: U251 CNS
# PC-3 prostate = system: PC-3 prostate
# SK-MEL-5 melanoma = system: SK-MEL-5 melanoma
# UACC-62 melanoma = system: UACC-62 melanoma
# SK-MEL-28 melanoma = system: SK-MEL-28 melanoma
# LOX IMVI melanoma = system: LOX IMVI melanoma
SMILES,growth (DU-145 prostate),growth (K-562 leukemia),growth (MALME-3M melanoma),growth (MDA-MB-231 breast),growth (RXF 393 renal),growth (SF-268 CNS) [%],growth (SF-295 CNS) [%],growth (UACC-257 melanoma),growth (M14 melanoma),growth (HCT-15 colon) [%],growth (HT29 colon),growth (SNB-75 CNS),growth (SNB-19 CNS) [%],growth (U251 CNS),growth (PC-3 prostate) [%],growth (SK-MEL-5 melanoma),growth (UACC-62 melanoma) [%],growth (SK-MEL-28 melanoma),growth (LOX IMVI melanoma)
C[C@@]1(N2C(=O)OC[C@@H]2c2ccccc2)C(=O)N([C@H](CC(=O)N2CCC(N3CCCCC3)CC2)C(=O)NCc2cccc(C(F)(F)F)c2)[C@@H]1/C=C/c1ccccc1,63.5%,-40.6% (active),-69.5% (active),31%,61%,63.2,100,-72.1% (active),-54.3% (active),19,-3.04% (active),66.3%,74.1,38.4%,52.8,-93% (active),24.6,-45.2% (active),
CCOC(=O)CC(=O)c1c(C)cc(C)cc1C,110%,112%,113%,103%,100%,107,103,112%,99.6%,98.2,87.7%,112%,96.2,105%,,100%,,118%,98.5%
CC/C=C\C[C@H](F)C/C=C1/C(=O)C=C[C@@H]1C/C=C\CCCC(=O)O,66.3%,10.3%,59.2%,73%,75%,82.3,96.2,49.7%,32.1%,29.4,29.5%,81.4%,63.5,19.2%,,15.5%,,46.7%,-42.6% (active)
O=C(CCCN1CCOCC1)Nc1ccc(Cn2nnc3c2C(=O)c2nnn(Cc4ccc(NC(=O)CCCN5CCOCC5)cc4)c2C3=O)cc1,82.3%,20.9%,-74.3% (active),5.78% (active),84.5%,23.4,79.3,-88% (active),60.6%,95.8,1.66% (active),-87.9% (active),59.5,18.2%,55.5,17.1%,51.5,37.3%,
COc1ccc(C(=O)c2sc3nc(-c4ccccc4OC)ccc3c2N)cc1OC,70.1%,25.1%,90.6%,64%,55.8%,64.7,47.9,86.6%,50%,58.5,56.2%,73.2%,78.2,63.2%,30.9,8.53% (active),67.8,88.8%,
CCn1cc2c(cc1=O)-c1nc3ccccc3c3ccnc(c13)C2=O,36.6%,50.6%,90.1%,75.1%,63.5%,54.3,29.9,74.2%,28.9%,50.2,57.3%,46.9%,,44.6%,63.5,42.8%,37.9,72.4%,57%
CCOc1ccc(Nc2nc(-c3c(C)nc4ncccn34)cs2)cc1,0.86% (active),4.04% (active),52.8%,-12.5% (active),-1.2% (active),28.4,17.1,78.8%,21.1%,15.4,4.76% (active),22.9%,33.4,4.82% (active),,-11.6% (active),10.6,39%,23.1%
COc1ccccc1-c1ccc2c(N)c(C(=O)c3ccc4c(c3)OCO4)sc2n1,90.5%,14.4%,48.2%,51.8%,75.3%,84.3,63.9,81.4%,46.6%,38.8,47%,85.1%,82.1,63.7%,,56.6%,42,71.3%,58%
